In PubChem BioAssay (NCATS):
Results filed as inconclusive are left out. Activity calls are given as the source filed them. Calls come from the whole dose curve; as a rule, active = well fitted curve in the direction sought with a large enough effect; inconclusive = small, poorly fitted or top-dose-only effect, or another doubt; inactive = no such curve, though single readings can be large; an effect the other way counts as inactive or inconclusive.

What was measured:
[1] = test system: HEK293; assay: Cytotoxic Profiling of Annotated Libraries Using Quantitative High-Throughput Screening (AID 1296008); conditions: Five cell lines viability, CellTiter-Glo ATP luminescence, 48-72 h; max response: stronger effect = lower value; note: nearly all actives have a fitted effect of over 60% in size; for max response: % is set by controls: 0 for no effect and ±100 for the full control effect
Outline: (§1)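 Cells exposed to compounds for 48 or 72 hr at 37 degrees Celsius. Viability read as ATP-coupled luminescence with CellTiter-Glo after 10 min at room temperature.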

[2] = test system: KB-3-1; assay: as above; conditions: Five cell lines viability, CellTiter-Glo ATP luminescence, 48-72 h; max response: stronger effect = lower value
Outline: as §1

[3] = test system: NIH3T3; assay: as above; conditions: Five cell lines viability, CellTiter-Glo ATP luminescence, 48-72 h; max response: stronger effect = lower value
Outline: as §1

[4] = test system: NIH3T3; assay: qHTS assay to identify novel small-molecules to repurpose for Merkel cell carcinoma treatment (AID 1296009); conditions: MCC and control cell lines, CellTiter-Glo viability, 72 h; at 44.8 µM (top of the series) unless noted; note: nearly all actives have a fitted effect of over 60% in size
Outline: (§2)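 Dose-response viability screen; 72 hr exposure at 37 degree celsius; CellTiter-Glo added, 10 min room temperature, luminescence read; RLUs scaled between no-cell and DMSO wells.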

[5] = test system: C33A; assay: Primary qHTS to identify gynecologic anti-cancer compounds using libraries of approved drugs and bioactive compounds (AID 1345084); conditions: Gynecologic cancer cell panel viability, ATPlite luminescence, 48 h; series mostly up to 57.5 µM; note: % is set by controls: 0 for no effect and ±100 for the full control effect; nearly all actives have a fitted effect of over 55% in size
Outline: (§3)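 Cells, 1,000 per well, plated 16 h, then exposed 48 h at 37 C to compounds. Viability by ATPlite luminescence after 15 min at room temperature.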

[6] = test system: CAOV3; assay: as above; conditions: Gynecologic cancer cell panel viability, ATPlite luminescence, 48 h; series mostly up to 57.5 µM
Outline: as §3

[7] = test system: CASKI; assay: as above; conditions: Gynecologic cancer cell panel viability, ATPlite luminescence, 48 h; series mostly up to 57.5 µM
Outline: as §3

[8] = test system: Es-2; assay: as above; conditions: Gynecologic cancer cell panel viability, ATPlite luminescence, 48 h; series mostly up to 57.5 µM
Outline: as §3

[9] = test system: HeLa; assay: as above; conditions: Gynecologic cancer cell panel viability, ATPlite luminescence, 48 h; series mostly up to 57.5 µM
Outline: as §3

[10] = test system: Hek293T; assay: as above; conditions: Gynecologic cancer cell panel viability, ATPlite luminescence, 48 h, control line for the selectivity index; series mostly up to 57.5 µM
Outline: as §3

[11] = test system: JEG-3; assay: as above; conditions: Gynecologic cancer cell panel viability, ATPlite luminescence, 48 h; series mostly up to 57.5 µM
Outline: as §3

[12] = test system: HEK293T; assay: qHTS assay to identify novel small-molecules to repurpose for Merkel cell carcinoma treatment (AID 1296009); conditions: MCC and control cell lines, CellTiter-Glo viability, 72 h; at 44.8 µM (top of the series) unless noted; note: nearly all actives have a fitted effect of over 60% in size
Outline: as §2

CC(C)/C=C1\NC(=O)C(C(C)C)n2c1nc1c(c2=O)C=CC=CO1 (stereo unspecified)
inactive: max response [1] 2.88% | max response [2] 4.42% | outcome [3] | outcome [4] | Potency [5] | Potency [6] | Potency [7] | Potency [8] | Potency [9] | Potency [10] | Potency [11]

CN(C)CCn1cc(S(=O)(=O)c2cccc(F)c2)c2cccnc21
inactive: outcome [1] | max response [2] 1.25% | max response [3] -4.92% | outcome [12] | Potency [5] | Potency [6] | Potency [7] | Potency [8] | Potency [9] | Potency [10] | Potency [11]

CC1CC2OC3(OC2C(C)(C)O)C1C1(C)CCC24CC25CCC(O[C@@H]2OC[C@@H](O)[C@H](O)[C@H]2O)C(C)(C)C5CC=C4C1(C)C3O (stereo partly specified)
inactive: outcome [1] | max response [2] 5.34% | max response [3] 0.0478% | outcome [12] inactive [at 17.4 µM] | Potency [5] | Potency [6] | Potency [7] | Potency [8] | Potency [9] | Potency [10]

CC1(C)CC[C@]2(C(=O)O)CC[C@]3(C)C(=CCC4[C@@]5(C)C[C@@H](O)[C@H](O)C(C)(C)C5CC[C@]43C)C2C1 (stereo partly specified)
inactive: outcome [1] | outcome [2] | max response [3] 4.86% | outcome [12] inactive [at 17.4 µM] | Potency [5] | Potency [6] | Potency [7] | Potency [8] | Potency [9] | Potency [10] | Potency [11]

CC1(C)C[C@H](O)C[C@@]2(C)OC(=O)C=C12
inactive: outcome [1] | outcome [2] | max response [3] 2.91% | outcome [12] inactive [at 92 µM] | Potency [5] | Potency [6] | Potency [7] | Potency [8] | Potency [9] | Potency [10] | Potency [11]

CCCCOC(=O)NC(=O)C1c2ccccc2Oc2ccccc21
inactive: outcome [1] | max response [2] 2.73% | max response [3] -5.65% | outcome [12] | Potency [5] | Potency [6] | Potency [7] | Potency [8] | Potency [9] | Potency [10] | Potency [11]

CC1CCC2(OC1)OC1CC3C4CCC5C[C@@H](O[C@@H]6O[C@H](CO[C@@H]7OC[C@@H](O)[C@H](O)[C@H]7O)[C@H](O)[C@H](O)[C@H]6O)CC[C@]5(C)C4CC[C@]3(C)C1C2C (stereo partly specified)
inactive: outcome [1] | max response [2] 9.78% | outcome [3] | outcome [12] inactive [at 17.4 µM] | outcome [4] inactive [at 17.4 µM] | Potency [5] | Potency [6] | Potency [7] | Potency [8] | Potency [9] | Potency [10] | Potency [11]

COc1ccc(CN2C(=O)C(=O)c3cc(S(=O)(=O)N4CCC[C@H]4COc4cccnc4)ccc32)cc1
inactive: outcome [1] | outcome [2] | outcome [3] | outcome [12] | outcome [4] | Potency [5] | Potency [6] | Potency [7] | Potency [8] | Potency [9] | Potency [10] | Potency [11]

c1cc(OCCCN2CCCCC2)ccc1CN1CCCCC1
inactive: max response [1] -18.4% | max response [2] -5.63% | outcome [3] | outcome [4] | Potency [5] | Potency [6] | Potency [7] | Potency [8] | Potency [9] | Potency [10] | Potency [11]

CC(C)=CCC[C@](C)(O)[C@H]1CC[C@]2(C)[C@@H]1[C@H](O)CC1[C@@]3(C)CC[C@H](O)C(C)(C)[C@@H]3[C@@H](O[C@@H]3O[C@H](CO)[C@@H](O)[C@H](O)[C@H]3O[C@@H]3O[C@H](CO)[C@@H](O)[C@H](O)[C@H]3O)C[C@]12C (stereo partly specified)
inactive: max response [1] -11.9% | max response [2] 3.39% | outcome [3] | outcome [4] inactive [at 17.4 µM] | Potency [5] | Potency [7] | Potency [8] | Potency [9] | Potency [10] | Potency [11]

CC#CC(=O)N1CCC[C@H]1c1nc(-c2ccc(C(=O)Nc3ccccn3)cc2)c2c(N)nccn12
inactive: max response [1] -0.695% | outcome [2] | max response [3] -4.42% | Potency [5] | Potency [6] | Potency [7] | Potency [8] | Potency [9] | Potency [10] | Potency [11]

CCOC(=O)CCN(C(=O)c1ccc2c(c1)nc(CNc1ccc(C(=N)N)cc1)n2C)c1ccccn1
inactive: max response [1] -11% | max response [2] -6.67% | max response [3] -4.58% | Potency [5] | Potency [6] | Potency [7] | Potency [8] | Potency [9] | Potency [10] | Potency [11]

C[C@H](NC(c1cccc2[nH]c(=O)c(=O)[nH]c12)P(=O)(O)O)c1ccc(Br)cc1 (stereo partly specified)
inactive: max response [1] 1.8% | outcome [2] | outcome [3] | outcome [4] | Potency [5] | Potency [6] | Potency [7] | Potency [8] | Potency [9] | Potency [10] | Potency [11]

O=C1CCC(=O)N(O)CCCCCNC(=O)CCC(=O)N(O)CCOCCNC(=O)CCC(=O)N(O)CCCCCN1
inactive: max response [1] 1.01% | outcome [2] | outcome [3] | outcome [4] inactive [at 17.4 µM] | Potency [5] | Potency [7] | Potency [8] | Potency [9] | Potency [10] | Potency [11]
